Structures are written as SMILES. Records with an inconclusive call do not appear. Calls of active or inactive are those of the source. The call rests on the fitted dose curve; in most records, active means well fitted cell-killing curve with a large enough effect; inconclusive means small, poorly fitted or top-dose-only effect, or effect the other way; inactive means no such curve, though single readings can be large or run the other way.
Potency means the concentration at half of the fitted maximal effect.

This assay is described as follows: Quantitative High-Throughput drug screen in 47 multiple myeloma cell lines against the NCATS MIPE library collection: OPM1_PLB cell viability assay (AID 1918989). Further: nearly all actives have a fitted effect of over 40% in size. To be noted: CellTiter-Glo, 48 h; series mostly up to 45.8 µM. An excerpt:
PI: Beverly A. Mock Ph.D.
Laboratory of Cancer Biology and Genetics,
Center for Cancer Research, National Cancer Institute,
National Institute of Health, Bethesda, Maryland
Drug resistance and disease progression are common in multiple myeloma (MM) patients, underscoring the need for new therapeutic combinations. […] We hypothesized that effective combinations would reduce MYC expression and enhance p16 activity. […] These preclinical data identify potentially useful drug combinations for evaluation in drug-resistant MM and reveal potential mechanisms of combined drug sensitivity.
Described herein is the primary MIPE qHTS used to cherrypick compounds. Validated compounds were then further tested for potential synergistic activiy.
[1] Peat TJ, Gaikwad SM, Dubois W, Gyabaah-Kessie N, Zhang S, Gorjifard S, Phyo Z, Andres M, Hughitt VK, Simpson RM, Miller MA, Girvin AT, Taylor A, Williams D, D'Antonio N, Zhang Y, Rajagopalan A, Flietner E, Wilson K, Zhang X, Shinn P, Klumpp-Thomas C, McKnight C, Itkin Z, Chen L, Kazandijian D, Zhang J, Michalowski AM, Simmons JK, Keats J, Thomas CJ, Mock BA. Drug combinations identified by high-throughput screening promote cell cycle transition and upregulate Smad pathways in myeloma. Cancer Lett. 2023 Aug 1;568:216284. doi: 10.1016/j.canlet.2023.216284. Epub 2023 Jun 24. PMID: 37356470; PMCID: PMC10408729.
SEQUENCE No. (e.g., 1, 2, 3, etc.); […] (e.g., Cells, Incubation, Reagent, etc.); VALUE and DESCRIPTION.
1; Cells; 5 uL; white, solid bottom 1536-well Greiner assay plate.
2; Compounds; 23 nL; Kalypsis pin tool (Wako USA) equipped with a 1536-well pin head to transfer to the assay plates.
3; Incubation; 48 hours; 37C incubation.
4; Reagent;5uL; CellTiter Glo (Promega).
5; Detector; 425V; Luminescence; Viewlux PerkinElmer.
NOTES (numbers refer to Sequence numbers above)
1. The cell-based screening methods employed in this study were like those previously published. Briefly, the corresponding myeloma cell lines were screened in 1,536-well plates with 500 cells, 5-uL per well for inhibition of cell viability (assessed by measuring ATP levels with CellTiterGlo).
2. NCATS MIPE 4.0 library of approved and investigational drugs were added using the Kalypsis pin tool. Wells treated with DMSO only for 100% viability and media only for 0% viability were used as controls.
3. The assay plates were covered and incubated for 48 hours in a 37C, 5% CO2 incubator with controlled humidity.
4. After 48 hours, CellTilter-GloTM luminescent substrate mix (Promega) reagent was added to the assay plate and plates we incubated for 5 min at room temperature.
5. Signal was measured as median relative luminescence units on a ViewLux (PerkinElmer) multiplate reader.
[1] Heske CM, Davis MI, Baumgart JT, Wilson K, Gormally MV, Chen L, Zhang X, Ceribelli M, Duveau DY, Guha R, Ferrer M, Arnaldez FI, Ji J, Tran HL, Zhang Y, Mendoza A, Helman LJ, Thomas CJ. Matrix Screen Identifies Synergistic Combination of PARP Inhibitors and Nicotinamide Phosphoribosyltransferase (NAMPT) Inhibitors in Ewing Sarcoma. Clin Cancer Res. 2017 Dec 1;23(23):7301-7311. doi: 10.1158/1078-0432.CCR-17-1121. Epub 2017 Sep 12. PMID: 28899971; PMCID: PMC6636827.
(In ATP-based viability assays light output follows the ATP content of the culture.)
With `O=C1C(c2c(O)[nH]c3ccccc23)=Nc2ccccc21`, the Potency entry is “inactive”. On to `Cc1ccccc1-n1c(Cn2nc(-c3cccc(O)c3)c3c(N)ncnc32)nc2cccc(C)c2c1=O`, for which the Potency was 2.35 µM (active). Regarding `CN(C(Cc1ccc(OS(=O)(=O)c2cccc3cnccc23)cc1)C(=O)N1CCN(c2ccccc2)CC1)S(=O)(=O)c1cccc2cnccc12` (stereo not given), the Potency was 3.72 µM (active). As for `Cc1cc(C(C)Nc2ccccc2)c2nc(N3CCOCC3)cc(=O)n2c1` (stereo not given), the Potency is 20.9 µM (active).

For `CCNC(=O)CCCC=CC[C@@H]1[C@H](C=CC(O)CCc2ccccc2)[C@@H](O)C[C@@H]1O` (stereo not given in full), the Potency entry is “inactive”. Turning to `CS(=O)(=O)c1ccc(C2=C(c3ccccc3)C(=O)OC2)cc1`, the Potency entry is “inactive”.

On to `CNC(=O)[C@H](CC1=CN=C2C=CCC=C12)NC(=O)[C@@H](CC(=O)NO)CC(C)C`, for which the Potency result was “inactive”. Turning to `C=CCc1cccc(C=NNC(=O)CN2CCN(Cc3ccccc3)CC2)c1O`, the Potency is 20.9 µM (active). Regarding `O=C(O)Cc1cccc(OCCCN(Cc2cccc(C(F)(F)F)c2Cl)CC(c2ccccc2)c2ccccc2)c1`, the Potency is 18.7 µM (active). Consider `O=C1Nc2ccc(I)cc2C1=Cc1cc(Br)c(O)c(Br)c1`, for which the Potency is 10.5 µM (active).

Regarding `CCC(=O)OCC(=O)[C@@]1(OC(=O)CC)[C@@H](C)C[C@@H]2[C@H]3CCC4=CC(=O)C=C[C@]4(C)[C@@]3(F)[C@@H](O)C[C@@]21C`, the Potency was 14.8 µM (active). With `COc1ccc(-c2ccc3ncc4c(c3c2)n(-c2ccc(N3CCNCC3)c(C(F)(F)F)c2)c(=O)n4C)cn1`, the Potency result is “inactive”. The value for `CNC(=O)c1cc(Oc2ccc(NC(=O)Nc3ccc(Cl)c(C(F)(F)F)c3)c(F)c2)ccn1` was “inactive”; that for `Cc1cc(CS(=O)(=O)c2ccccc2)cc(OCc2ccc(CN3CCC[C@H]3CO)cc2)c1` was 20.9 µM (active). `Nc1[nH]nc2nnc(-c3c(-c4ccccc4)nn4ccccc34)cc12`: the Potency is 5.26 µM (active). With `FC(F)(F)c1ccc(C=Cc2nc(COc3ccc(CCCCn4ccnn4)cc3)co2)cc1`, the Potency is 0.187 µM (active). Take `CN(C)CCOc1ccc(-c2nc(-c3ccc4c(c3)CCC4=NO)c(-c3ccncc3)[nH]2)cc1`: the Potency was 16.6 µM (active).

As to `CC(C)(OCc1nn(Cc2ccccc2)c2ccccc12)C(=O)O`, the Potency entry was “inactive”.

In the case of `CC(C)c1c(C(=O)Nc2ccccc2)c(-c2ccccc2)c(-c2ccc(F)cc2)n1CC[C@H](O)C[C@@H](O)CC(=O)O`, the Potency was 6.62 µM (active).

As to `NS(=O)(=O)c1ccc(Nc2nc(OCC3CCCCC3)c3[nH]cnc3n2)cc1`, the Potency was 20.9 µM (active). Regarding `CN1N=C(N)c2cn([C@@H]3O[C@H](COP(=O)(O)O)[C@@H](O)[C@@H]3O)c3ncnc1c23`, the Potency was 0.469 µM (active). In the case of `C=CC[N+]1([C@H]2C[C@H]3[C@@H]4CC[C@H]5C[C@H](O)[C@@H](N6CCOCC6)C[C@]5(C)[C@@H]4CC[C@]3(C)[C@H]2OC(C)=O)CCCC1`, the Potency result was “inactive”. Consider `CC=C1C2C=C(C)CC1(N)c1ccc(=O)[nH]c1C2` (stereo not given), for which the Potency entry was “inactive”. For `COc1cc(F)c(C(C)C)cc1-c1ccc(C(F)(F)F)cc1CN1C(=O)O[C@H](c2cc(C(F)(F)F)cc(C(F)(F)F)c2)[C@@H]1C`, the Potency entry is “inactive”. In the case of `Clc1ccc(C2(c3ccc(-c4cn[nH]c4)cc3)CCNCC2)cc1`, the Potency was 2.35 µM (active).

For the molecule `Cc1cc(NC(=O)Nc2ccc(N(C)C)cc2)c2cc(F)cc(F)c2n1`, the Potency result was “inactive”.

`O=c1[nH]c(=O)n([C@H]2C[C@@H](O)[C@@H](CO)O2)cc1I`: the Potency result is “inactive”.

For `COc1c(C)cnc(Cn2cnc3c(Cl)nc(N)nc32)c1C`, the Potency is 0.148 µM (active). Take `COc1cc([C@H]2Oc3cc([C@H]4Oc5cc(O)cc(O)c5C(=O)[C@H]4O)ccc3O[C@H]2CO)ccc1O`: the Potency was 14.8 µM (active). With `CC(=O)OCC(=O)[C@@]1(O)CC[C@H]2[C@@H]3CCC4=CC(=O)C=C[C@]4(C)[C@@H]3[C@@H](O)C[C@@]21C`, the Potency entry was “inactive”. Take `CN1C(=O)C(Cc2c[nH]c3ccccc23)NC1=S` (stereo not given): the Potency entry is “inactive”.

In the case of `CCC[C@H](Nc1nc(-c2ccc(NC(=O)NCC)c(OC)c2)ncc1C)c1cccnc1`, the Potency was 0.001 µM (active). On to `Cc1ccc(C2=Nc3ccc(Cl)cc3OC2)cc1`, for which the Potency was 10.5 µM (active). Take `Cc1cn([C@@H]2C[C@@H](O)[C@H](CO)O2)c(=O)[nH]c1=O`: the Potency entry is “inactive”. `Cn1cnc(-c2cc3nccc(Oc4ccc(NC(=S)NC(=O)Cc5ccccc5)cc4F)c3s2)c1`: the Potency is 18.7 µM (active). The value for `C[C@H]1COC2=C1C(=O)C(=O)c1c2ccc2c1CCCC2(C)C` was 20.9 µM (active); that for `Nc1ncnc2c1ncn2[C@@H]1O[C@H](CO)[C@@H](O)[C@@H]1O` was 20.9 µM (active); that for `CC(C)N(CCCNC(=O)Nc1ccc(C(C)(C)C)cc1)C[C@H]1O[C@@H](n2cc(Br)c3c(N)ncnc32)[C@H](O)[C@H]1O` was 23.5 µM (active). As for `NCc1c[nH]c(=S)n1[C@H]1CCc2c(F)cc(F)cc2C1`, the Potency is 18.7 µM (active). As to `COc1cccc(OC)c1-c1cc(C(=O)NC2(C(=O)O)C3CC4CC(C3)CC2C4)nn1-c1ccnc2cc(Cl)ccc12` (stereo not given), the Potency entry was “inactive”.

(Values after PubChem BioAssay (NCATS).)
